Most compounds without a hit are left out; they make up all but 2.5% or so of the library.
PKA-R2B act – PKA-R2B complex activation. PKA-R2B holoenzyme dissociation, Cy5-IP20 fluorescence polarization; R2B truncated from residue 108, S112A mutant; 0% DMSO only, 100% 113 µM cGMP. activation, % at 11.4 µM. hit rate 0.079% among 340,000. P22694+P31323;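 active = activation above a cutoff set at the mean over all compounds plus 3 SD, cut at about 18% in these data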;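 also: higher means more holoenzyme dissociation and a rise in polarization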
Target sequence (P31323 whole entry, looked up, other chains not shown, the tested form may be a part): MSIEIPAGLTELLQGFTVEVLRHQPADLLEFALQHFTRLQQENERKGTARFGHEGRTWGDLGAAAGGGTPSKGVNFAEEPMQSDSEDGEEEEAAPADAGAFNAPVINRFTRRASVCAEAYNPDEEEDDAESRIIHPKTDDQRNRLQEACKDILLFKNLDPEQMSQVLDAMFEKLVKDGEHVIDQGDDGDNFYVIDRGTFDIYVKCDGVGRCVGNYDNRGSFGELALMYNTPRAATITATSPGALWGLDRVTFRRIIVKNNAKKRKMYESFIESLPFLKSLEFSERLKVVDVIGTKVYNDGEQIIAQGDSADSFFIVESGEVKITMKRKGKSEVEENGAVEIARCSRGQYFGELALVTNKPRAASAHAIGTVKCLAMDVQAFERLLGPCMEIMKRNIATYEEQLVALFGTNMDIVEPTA
TMEM16A inh – inhibitors of mouse TMEM16A calcium-activated chloride channel | AID 588511 | HEK293 TMEM16A/YFP iodide influx fluorescence, ionomycin | normalized B-score (activity score, 25-100; higher = stronger inhibition) at 10 µM | hit rate 1.2% among 310,000;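 active = ratio plate-corrected score three or more library SD toward inhibition, starting fluorescence score within five deviations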;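 also: score derived from kinetic fluorescence span divided by baseline fluorescence per well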
TMEM16A act – activators or potentiators of mouse TMEM16A chloride channel; Q8BHY3; HEK293 TMEM16A/YFP-H148Q/I152L, iodide quench fluorescence; hits give low values; B-score at 10 µM; hit rate 0.3% among 340,000; AID 623877;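 active = fluorescence-ratio B-score plate-corrected deviation score at least 3 library SD below zero, with starting fluorescence score within 5 deviations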;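 also: channel opened by trigger with iodide after compound preincubation; score built on the fluorescence ratio of max minus min over baseline; more negative score means more quench and so TMEM16A activation or potentiation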
CHT PAM – human CHT allosteric activation; B-score at 10 µM; CHT-expressing cells, membrane potential dye, choline EC20; hits give high values; LV-AA mutant CHT in HEK293 cells; hit rate 0.49% among 310,000; AID 488977;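 active = initial fluorescence not abnormally high and integrated response B-score, plate-corrected, over 3 SD above library mean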
PKA-R1A activ – activates the PKA-R1A holoenzyme complex; hit rate 0.083% among 340,000; PKA-R1A dissociation, Cy5-IP20 fluorescence polarization; scaled: DMSO 0%, 113 µM cGMP 100%; activation, % at 11.4 µM;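 active = percent activation above the mean of all tested compounds plus 3 SD, cut at about 19% in these data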;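 also: higher means more PKAc released from R1A so a rise in polarization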
CHT inh – inhibits the human high affinity choline transporter | CHT-expressing cells, membrane potential dye, choline response; hits give low values | B-score at 10 µM | hit rate 0.86% among 310,000;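 active = B-score over 3 SD under the library average, and starting fluorescence ratio not unusually high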;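 also: choline stimulus applied at its EC90 after an EC20 pre-addition; B-score computed on integrated fluorescence ratio after choline addition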
A number is an active result.

Results for NC(=O)c1ccc(NS(=O)(=O)c2ccccc2F)cc1 ?
PKA-R2B act: inactive; TMEM16A inh: inactive; TMEM16A act: inactive; CHT PAM: inactive; PKA-R1A activ: inactive; CHT inh: inactive

What do the screens show for `COc1cc(/C=C2\C(=O)ON=C2c2ccc(Cl)cc2)ccc1O`?
TMEM16A inh: inactive; TMEM16A act: -5.9; CHT PAM: inactive; CHT inh: inactive

Results for CCN1CCN(c2nc3c(c(=O)n(C)c(=O)n3C)n2CCSc2nccc(C)n2)CC1 ?
PKA-R2B act: inactive; TMEM16A inh: inactive; TMEM16A act: inactive; CHT PAM: inactive; PKA-R1A activ: inactive; CHT inh: -7.5

Results for COc1ccccc1CNS(=O)(=O)c1ccc(N2CCCC2)cc1Br ?
PKA-R2B act: inactive; PKA-R1A activ: inactive

How did O=C(c1cc(-c2ccccc2Cl)nc2ccc(Br)cc12)N1CCN(c2ccccn2)CC1 do in these assays?
PKA-R2B act: inactive; TMEM16A inh: 25; TMEM16A act: inactive; CHT PAM: inactive; PKA-R1A activ: inactive; CHT inh: inactive

How did COc1ccc(-c2csc(NC(=O)c3ccccc3NS(=O)(=O)c3ccc(F)c(F)c3)n2)cc1 do in these assays?
PKA-R2B act: inactive; TMEM16A inh: 100; TMEM16A act: inactive; CHT PAM: inactive; PKA-R1A activ: inactive; CHT inh: -8.4

How did Cc1cc(C)c(N2CCN(S(=O)(=O)N3CCCCCC3)CC2)c(C)c1 do in these assays?
PKA-R2B act: inactive; TMEM16A inh: 25; TMEM16A act: -22; CHT PAM: inactive; PKA-R1A activ: inactive; CHT inh: inactive

How did CN(C)c1cc(Nc2ccc(O)cc2)c([N+](=O)[O-])c2nonc12 do in these assays?
PKA-R2B act: inactive; TMEM16A inh: inactive; TMEM16A act: inactive; CHT PAM: inactive; PKA-R1A activ: inactive; CHT inh: inactive

What do the screens show for `CS(=O)(=O)c1ccc(C(=O)OCc2nnc(-c3ccccc3)o2)cc1[N+](=O)[O-]`?
PKA-R2B act: inactive; TMEM16A act: -46; PKA-R1A activ: inactive

What do the screens show for `COc1ccc(CSc2nnc(SCc3ccc([N+](=O)[O-])cc3)s2)cc1`?
PKA-R2B act: inactive; TMEM16A inh: inactive; TMEM16A act: inactive; CHT PAM: inactive; PKA-R1A activ: 19; CHT inh: inactive

Results for Cc1ccc(NC(=O)c2cc3ccccc3o2)nc1 ?
PKA-R2B act: inactive; TMEM16A inh: inactive; TMEM16A act: inactive; CHT PAM: inactive; PKA-R1A activ: inactive; CHT inh: inactive

What do the screens show for `NC(=O)C1CCCN(C(=S)Nc2cccc3ccccc23)C1` (centres undefined)?
PKA-R2B act: inactive; TMEM16A inh: inactive; TMEM16A act: inactive; CHT PAM: inactive; PKA-R1A activ: inactive; CHT inh: inactive

How did C#CCOCCOCCOCCNc1nc(N2CCN(C(=O)CCCCCCCCCCNC(=O)[C@H](CO)n3cc(CCCSC)nn3)CC2)nc(N2CCN(C(=O)CCCCCCCCCCNC(=O)[C@H](CCCN=C(N)N)n3cc(C[C@@H](C)CC)nn3)CC2)n1 do in these assays?
PKA-R2B act: inactive; TMEM16A inh: 25; TMEM16A act: -32; CHT PAM: inactive; PKA-R1A activ: inactive; CHT inh: inactive

Results for COc1ccc(NC(=O)COC(=O)c2ccc(S(=O)(=O)N(C)c3ccccc3OC)cc2)cc1 ?
PKA-R2B act: inactive; TMEM16A act: inactive; PKA-R1A activ: inactive

What do the screens show for `Cc1cc(C)cc(NC(=O)c2ccc(CN3CCc4ccccc4C3)cc2)c1`?
PKA-R2B act: inactive; TMEM16A inh: inactive; TMEM16A act: inactive; CHT PAM: inactive; PKA-R1A activ: inactive; CHT inh: inactive

What do the screens show for `O=C1C(Cc2ccccc2)Nc2ncnc(N3CCc4ccccc4C3)c2N1Cc1ccc(Br)cc1` (centres undefined)?
TMEM16A inh: inactive; CHT PAM: inactive; CHT inh: inactive

What do the screens show for `Nc1ncnc(Nc2ccccc2)n1`?
PKA-R2B act: inactive; TMEM16A inh: inactive; TMEM16A act: inactive; CHT PAM: inactive; PKA-R1A activ: inactive; CHT inh: inactive

Results for COc1ccccc1NC(=O)CSc1nnc(COc2ccc(Cl)cc2)n1Cc1ccco1 ?
PKA-R2B act: inactive; TMEM16A inh: inactive; TMEM16A act: inactive; CHT PAM: inactive; PKA-R1A activ: inactive; CHT inh: inactive

Results for Cn1c(=O)n(CCc2ccccc2)c(=O)c2c1nc1n2CCCN1CCc1ccccc1 ?
PKA-R2B act: inactive; TMEM16A inh: inactive; TMEM16A act: inactive; CHT PAM: inactive; PKA-R1A activ: inactive; CHT inh: inactive

How did C/C=C(\C)C(=O)OC1CC(C)(C)C[C@H]2C3=CC[C@@H]4[C@@]5(C)CCC(O[C@@H]6O[C@@H](C(=O)O)[C@@H](O)C(O[C@@H]7OC[C@H](O)[C@@H](O)[C@@H]7O[C@@H]7OC(CO)C(O)[C@@H](O)[C@@H]7O)C6O[C@@H]6OC(CO)C(O)C(O)C6O)[C@@](C)(CO)[C@@H]5CC[C@]4(C)[C@]3(C)CC(O)[C@@]12CO (some centres undefined) do in these assays?
PKA-R2B act: inactive; TMEM16A act: -32; PKA-R1A activ: inactive

How did COc1ccc(NC(=O)Cn2c3ccccc3c3nc4n(c(=O)c32)CCS4)cc1OC do in these assays?
PKA-R2B act: inactive; TMEM16A inh: inactive; TMEM16A act: -54; CHT PAM: inactive; PKA-R1A activ: inactive; CHT inh: inactive

Results for CCOc1ccc(S(=O)(=O)N2CCCCC2)cc1NC(=O)C1CCC1 ?
PKA-R2B act: inactive; TMEM16A inh: inactive; TMEM16A act: inactive; CHT PAM: inactive; PKA-R1A activ: inactive; CHT inh: inactive

What do the screens show for `C=CCC1(CC=C)CCCN1C(=O)c1cc(COc2cncc(Cl)c2)on1`?
PKA-R2B act: inactive; TMEM16A inh: 25; TMEM16A act: inactive; CHT PAM: inactive; PKA-R1A activ: inactive; CHT inh: inactive

Results for O=C(NNc1cc(C(F)(F)F)nc2ccccc12)Nc1cccc(Cl)c1 ?
PKA-R2B act: inactive; TMEM16A inh: inactive; TMEM16A act: inactive; CHT PAM: inactive; PKA-R1A activ: inactive; CHT inh: inactive

How did Cc1ccccc1NC(=O)c1ccc(F)c(S(=O)(=O)N2CCN(c3ccccn3)CC2)c1 do in these assays?
PKA-R2B act: inactive; TMEM16A inh: inactive; TMEM16A act: inactive; CHT PAM: inactive; PKA-R1A activ: inactive; CHT inh: inactive

Results for O=C(O)CNS(=O)(=O)c1ccc(Br)s1 ?
PKA-R2B act: inactive; TMEM16A inh: inactive; TMEM16A act: inactive; CHT PAM: inactive; PKA-R1A activ: inactive; CHT inh: inactive

Results for Cc1occc(=O)c1OCc1ccc(Cl)cc1Cl ?
PKA-R2B act: inactive; TMEM16A inh: inactive; TMEM16A act: inactive; CHT PAM: inactive; PKA-R1A activ: inactive; CHT inh: inactive

What do the screens show for `Cc1cc(C)n2nc(C(=O)N/N=C/c3ccccc3Cl)nc2n1`?
PKA-R2B act: inactive; TMEM16A inh: inactive; TMEM16A act: inactive; CHT PAM: inactive; PKA-R1A activ: inactive; CHT inh: inactive

What do the screens show for `COc1ccc(CC(=O)NNC(=O)CSc2ccc(C)cc2)cc1`?
PKA-R2B act: inactive; TMEM16A inh: inactive; TMEM16A act: -7.1; CHT PAM: inactive; PKA-R1A activ: inactive; CHT inh: inactive

How did CC(=O)Nc1ccc(Nc2nc3ccccc3nc2NS(=O)(=O)c2ccc(Cl)c([N+](=O)[O-])c2)cc1 do in these assays?
PKA-R2B act: inactive; TMEM16A act: inactive; PKA-R1A activ: inactive
